Test results reported in PubChem BioAssay.
Unmarked numbers belong to inactive results. For some assays here: Entries with a potency or affinity are not part of this list. Active and inactive are the calls of the source. Unless noted, no rule for the calls is given here.

How the values were obtained:
[1] = antimalarial activity against Dd2 strain (AID 2302;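 active = growth inhibition above 50% at the single 2 µM test dose, taken to imply half-maximal potency below 2 µM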;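 also: 0% = DMSO untreated growth and 100% = chloroquine plus artemisinin killed control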); details: P. falciparum Dd2 in RBCs, LDH growth readout, 72 h; at 2 µM; hits give high values
[2] = HepG2 cytotoxicity, primary screen, cytotoxicity control for P. falciparum antimalarial project, cell-based, ATP luminescence (AID 2303;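 active = inhibition above 50%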;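 also: 0% = DMSO wells and 100% = digitonin-killed cells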); details: HepG2 viability, 24-48 h, at 10 µM, hits give high values
[3] = molecular target: L-lactate dehydrogenase (Plasmodium falciparum (isolate CDC / Honduras)) (UniProt Q27743); experiment: PfLDH activity inhibition – cell lysate, 3D7 strain, counter-screen for P. falciparum growth inhibition project (AID 2304);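 also: 0% = vehicle and 100% = reference inhibitor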; details: P. falciparum 3D7 crude extract, LDH APAD/NBT absorbance; at 2 µM; hits give high values
Sequence of L-lactate dehydrogenase (Plasmodium falciparum (isolate CDC / Honduras)) (Q27743 whole entry, looked up): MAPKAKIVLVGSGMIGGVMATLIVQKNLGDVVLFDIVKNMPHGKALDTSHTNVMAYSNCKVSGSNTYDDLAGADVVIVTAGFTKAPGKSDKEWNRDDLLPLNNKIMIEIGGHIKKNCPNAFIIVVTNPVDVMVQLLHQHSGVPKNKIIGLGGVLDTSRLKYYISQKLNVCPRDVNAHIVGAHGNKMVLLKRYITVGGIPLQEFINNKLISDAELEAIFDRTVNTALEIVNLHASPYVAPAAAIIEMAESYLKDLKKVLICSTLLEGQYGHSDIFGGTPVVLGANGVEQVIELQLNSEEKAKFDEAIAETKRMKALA

[4] = inhibition of 3D7 malaria parasite growth – strain 3D7 (AID 2306);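 also: 0% = DMSO wells and 100% = chloroquine plus artemisinin control wells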; details: P. falciparum 3D7 erythrocytic growth, LDH absorbance, 72 h; at 2 µM; hits give high values
[5] = molecular target: Calcium-dependent protein kinase 1 (Plasmodium falciparum (isolate 3D7)) (UniProt P62344); experiment: PfCDPK1 kinase inhibitors, biochemical, TCAMS library (AID 1159585; cut-off not given, nearly all actives have IC50 up to about 0.98 µM;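 also: inhibitors leave more ATP so luminescence rises with inhibition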); details: recombinant PfCDPK1, Kinase-Glo ATP depletion luminescence
Sequence of Calcium-dependent protein kinase 1 (Plasmodium falciparum (isolate 3D7)) (P62344 whole entry, looked up): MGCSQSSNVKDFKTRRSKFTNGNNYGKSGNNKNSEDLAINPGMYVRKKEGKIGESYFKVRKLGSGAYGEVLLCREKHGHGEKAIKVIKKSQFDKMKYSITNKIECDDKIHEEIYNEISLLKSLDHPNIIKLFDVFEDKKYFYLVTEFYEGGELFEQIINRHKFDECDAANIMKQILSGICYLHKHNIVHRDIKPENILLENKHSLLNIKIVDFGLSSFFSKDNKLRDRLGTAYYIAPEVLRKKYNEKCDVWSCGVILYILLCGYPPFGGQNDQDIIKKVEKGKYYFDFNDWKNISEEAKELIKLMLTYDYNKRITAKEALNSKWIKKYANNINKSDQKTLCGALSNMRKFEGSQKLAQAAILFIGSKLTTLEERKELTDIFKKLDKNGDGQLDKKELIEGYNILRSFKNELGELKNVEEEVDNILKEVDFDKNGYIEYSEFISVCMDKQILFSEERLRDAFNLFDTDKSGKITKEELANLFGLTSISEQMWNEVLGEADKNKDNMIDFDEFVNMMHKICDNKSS

[6] = molecular target: Plasmodium falciparum protein kinase 6 (PK6, PF3D7_1337100) (UniProt Q8IDW1); experiment: PfPK6 kinase inhibitors, biochemical, TCAMS library (AID 1159586); details: recombinant PfPK6, Kinase-Glo ATP depletion luminescence
Sequence of Plasmodium falciparum protein kinase 6 (PK6, PF3D7_1337100) (Q8IDW1 1-305): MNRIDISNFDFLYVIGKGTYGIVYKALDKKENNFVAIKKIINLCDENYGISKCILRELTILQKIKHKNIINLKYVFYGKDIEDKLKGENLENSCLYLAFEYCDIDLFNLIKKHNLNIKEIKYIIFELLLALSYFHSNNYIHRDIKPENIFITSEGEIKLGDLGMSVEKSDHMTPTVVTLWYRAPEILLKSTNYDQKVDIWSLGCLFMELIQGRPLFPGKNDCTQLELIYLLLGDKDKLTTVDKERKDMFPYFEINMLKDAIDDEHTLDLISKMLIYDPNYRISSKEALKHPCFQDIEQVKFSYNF

[7] = molecular target: Protein kinase 7 (PK7), Plasmodium falciparum 3D7 (PF3D7_0213400) (UniProt Q7YTF7); experiment: inhibition of Plasmodium PK7 catalytic activity – biochemical, TCAMS antimalarial set, Kinase-Glo luminescence (AID 1159587); details: recombinant PfPK7, Kinase-Glo ATP depletion luminescence
Sequence of Protein kinase 7 (PK7), Plasmodium falciparum 3D7 (PF3D7_0213400) (Q7YTF7 1-343): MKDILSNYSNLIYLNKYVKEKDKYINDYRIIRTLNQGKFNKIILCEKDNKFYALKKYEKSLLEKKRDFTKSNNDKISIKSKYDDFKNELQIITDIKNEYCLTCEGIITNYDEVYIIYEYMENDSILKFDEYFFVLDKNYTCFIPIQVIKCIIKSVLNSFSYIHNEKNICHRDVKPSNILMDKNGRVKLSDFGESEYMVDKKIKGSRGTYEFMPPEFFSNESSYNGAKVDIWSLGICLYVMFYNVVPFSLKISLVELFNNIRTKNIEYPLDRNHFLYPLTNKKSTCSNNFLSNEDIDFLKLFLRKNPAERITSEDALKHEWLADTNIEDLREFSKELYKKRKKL

[8] = molecular target: Calcium-dependent protein kinase 4 (Plasmodium falciparum (isolate 3D7)) (UniProt Q8IBS5); experiment: PfCDPK4 kinase inhibitors, biochemical, TCAMS library (AID 1159588; cut-off not given, nearly all actives have IC50 up to about 0.91 µM); details: recombinant PfCDPK4, Kinase-Glo ATP depletion luminescence
Sequence of Calcium-dependent protein kinase 4 (Plasmodium falciparum (isolate 3D7)) (Q8IBS5 whole entry, looked up): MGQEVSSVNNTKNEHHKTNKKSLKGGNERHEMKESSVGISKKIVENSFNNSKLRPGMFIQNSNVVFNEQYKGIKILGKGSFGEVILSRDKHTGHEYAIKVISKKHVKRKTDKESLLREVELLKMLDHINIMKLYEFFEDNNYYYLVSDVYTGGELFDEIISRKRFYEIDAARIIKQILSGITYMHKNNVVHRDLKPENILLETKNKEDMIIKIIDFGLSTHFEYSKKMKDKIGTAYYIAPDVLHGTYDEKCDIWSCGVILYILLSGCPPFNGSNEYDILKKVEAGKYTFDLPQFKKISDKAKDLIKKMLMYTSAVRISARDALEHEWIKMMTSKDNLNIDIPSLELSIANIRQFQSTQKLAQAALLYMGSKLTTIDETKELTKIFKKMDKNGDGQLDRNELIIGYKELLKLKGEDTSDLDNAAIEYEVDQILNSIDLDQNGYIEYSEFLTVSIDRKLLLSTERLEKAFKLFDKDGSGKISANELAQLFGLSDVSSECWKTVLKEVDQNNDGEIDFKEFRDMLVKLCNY

Row | SMILES | growth inhibition [1] | inhibition [2] | inhibition [3] | growth inhibition [4] | outcome [5] | outcome [6] | outcome [7] | outcome [8]
1 | CN(C)CCNCc1cccc(-c2ccc3c(Nc4cc(O)c(Cl)cc4F)ccnc3c2)c1 | 59% (active) | 6% | 3% | 99% (active) | inactive | inactive | inactive | inactive
2 | CCn1c(Sc2ccc(C#N)c([N+](=O)[O-])c2)nnc1-c1ccc(Cl)cc1 | 93% (active) | 0% | 6% | 97% (active) | inactive | inactive | inactive | inactive
3 | Cc1cccc(CNc2nc(C)cc(N[C@@H](Cc3ccccc3)C(=O)NCCOc3ccccc3)n2)c1 | 54% (active) | 28% | 1% | 93% (active) | inactive | inactive | inactive | inactive
4 | O=C(Cc1cccc(OCCCN(Cc2cccc(C(F)(F)F)c2Cl)CC(c2ccccc2)c2ccccc2)c1)NCc1ccco1 | 84% (active) | 2% | -6% | 94% (active) | inactive | inactive | inactive | inactive
5 | CC1(C(=O)Nc2ccc([N+](=O)[O-])cc2O)CC2c3ccccc3C1c1ccccc12 (stereo not given) | 16% | 37% | 3% | 98% (active) | inactive | inactive | inactive | inactive
6 | CCCCN(CCCC)CCNC(=O)c1cc(OC(F)(F)F)ccc1O | 90% (active) | 8% | -8% | 93% (active) | inactive | inactive | inactive | inactive
7 | CCC(C)(C)c1ccc(OCCCC(=O)Nc2ccc(Cl)c([N+](=O)[O-])c2)c(C(C)(C)CC)c1 | 88% (active) | -1% | -8% | 92% (active) | inactive | inactive | inactive | inactive
8 | Cc1ccc(C(NC(=O)Cc2ccccc2)c2ccc3cccnc3c2O)cc1 (stereo not given) | 77% (active) | 47% | 6% | 94% (active) | inactive | inactive | inactive | inactive
9 | O=C(N[C@H]1CCN(Cc2ccc(OC3CCN(Cc4ccccc4)CC3)c(Cl)c2)C1)c1ccc(Cl)c(Cl)c1 | 11% | 59% (active) | 0% | 99% (active) | inactive | inactive | inactive | inactive
10 | Cc1ccccc1C1CCN(C2CCC(NC(=O)/C=C/c3c[nH]c4ccccc34)CC2)CC1 (stereo not given) | 51% (active) | 30% | 2% | 100% (active) | inactive | inactive | inactive | inactive
11 | C=C(C)C1CC=C(CN2CCCC(n3ccc4cc(NC(=O)c5ccco5)ccc43)CC2)CC1 (stereo not given) | 95% (active) | 13% | 1% | 90% (active) | inactive | inactive | inactive | inactive
12 | OC1CCCN(Cc2ccc(-c3cccc(-c4nc5ccccc5[nH]4)c3)cc2)C1 (stereo not given) | -3% | 14% | 2% | 86% (active) | inactive | inactive | inactive | inactive
13 | O=C(Nc1ccccc1)N(Cc1cccc(-c2ccc(CNCCc3ccccc3)cc2)c1)C1CCN(Cc2ccccc2)CC1 | 95% (active) | 100% (active) | 3% | 101% (active) | inactive | inactive | inactive | inactive
14 | FC(F)(F)c1ccc2nc(-c3ccc(-c4cccc(CN5CCC(CCN6CCCCC6)CC5)c4)cc3)[nH]c2c1 | 96% (active) | 100% (active) | -5% | 101% (active) | inactive | inactive | inactive | inactive
15 | COc1ccc(C(=O)CC(=O)c2ccc(OC)cc2OC)c(OC)c1 | -2% | 1% | 2% | 98% (active) | inactive | inactive | inactive | inactive
16 | COc1ccc(COc2cc(NCCCN)nc3ccccc23)cc1 | 5% | 3% | -4% | 101% (active) | inactive | inactive | inactive | inactive
17 | CCCCc1cc(NCC)nc(Nc2ccc(OC)cc2)n1 | 32% | 30% | -4% | 85% (active) | inactive | inactive | inactive | inactive
18 | CC(C)c1ccc(OCCCON2C(N)=NC(N)=NC2(C)C)cc1 | 97% (active) | 69% (active) | 0% | 93% (active) | inactive | inactive | inactive | inactive
19 | O=C(C=Cc1ccc(Cl)c(Cl)c1)NCCCCCN1CCC(CCCNC(=O)c2sc3ccccc3c2Cl)CC1 | 40% | 99% (active) | -5% | 93% (active) | inactive | inactive | inactive | inactive
20 | COc1ccc2nccc(N3CCC(SCCNS(=O)(=O)c4ccc5c(c4)NC(=O)CS5)C3)c2n1 (stereo not given) | 17% | 20% | -5% | 99% (active) | inactive | inactive | inactive | inactive

Row | SMILES | growth inhibition [1] | inhibition [2] | inhibition [3] | growth inhibition [4] | outcome [5] | outcome [6] | outcome [7] | outcome [8]
21 | CN(C)CCOC(=O)C1(O)CCC2CC1C2(C)C (stereo not given) | -5% | 10% | -9% | 95% (active) | inactive | inactive | inactive | inactive
22 | CC(C)COc1ccc(Cl)cc1Cc1ccc(-c2nc3c(F)c(F)ccc3[nH]2)o1 | 85% (active) | 26% | -1% | 94% (active) | inactive | inactive | inactive | inactive
23 | COc1cccc(NC(=O)[C@H](C)n2c(=O)[nH]c3ccccc3c2=O)c1 | 92% (active) | 8% | -3% | 100% (active) | inactive | inactive | inactive | inactive
24 | COc1ccc2nccc(N(C)CC3(O)CCC(NCc4cc5c(cn4)OCCO5)CC3)c2n1 (stereo not given) | 14% | 1% | -2% | 99% (active) | inactive | inactive | inactive | inactive
25 | CCCC1(NC[C@@H](O)[C@H](Cc2ccccc2)NC(=O)c2cc(NCC)cc(N3CCCCS3(=O)=O)c2)CCCCC1 | 98% (active) | 4% | -4% | 101% (active) | inactive | inactive | inactive | inactive
26 | CC(C)CCCC(C)NC[C@@H](O)[C@H](Cc1ccccc1)NC(=O)c1cc(N2CCCC2=O)cc(N(c2ccccc2)S(C)(=O)=O)c1 (stereo not given in full) | 97% (active) | 17% | -5% | 99% (active) | inactive | inactive | inactive | inactive
27 | OC1CCCN(Cc2cccc(-c3ccc(-c4nc5ccc(C(F)(F)F)cc5[nH]4)cc3)c2)C1 (stereo not given) | 91% (active) | 27% | 4% | 100% (active) | inactive | inactive | inactive | inactive
28 | Cc1cc(OC(C)C(=O)N2CCc3ccccc32)ccc1Cl (stereo not given) | 54% (active) | 20% | 6% | 89% (active) | inactive | inactive | inactive | inactive
29 | Cc1ccc(/C=C/C(=O)NCCCCCN2CCC(c3c[nH]c4ccccc34)CC2)cc1 | 7% | 36% | 0% | 86% (active) | inactive | inactive | inactive | inactive
30 | CCC(C)c1ccc(Nc2nc(C)cc(N(CC)CCCN3CCCCC3)n2)cc1 (stereo not given) | 83% (active) | 55% (active) | -7% | 101% (active) | inactive | inactive | inactive | inactive
31 | CC1CCN(CC[C@H]2CCCN2S(=O)(=O)c2cccc(NC(=O)c3ccc(-c4ccc(Cl)cc4)o3)c2)CC1 | 65% (active) | 45% | 3% | 101% (active) | inactive | inactive | inactive | inactive
32 | CN(C)CCOc1cc(NC(=O)Nc2ccc(-c3ccccc3)cc2Cl)ccc1I | 93% (active) | 25% | 3% | 102% (active) | inactive | inactive | inactive | inactive
33 | N#Cc1ccc2c(c1)CN(C1CCC(NC(=O)c3cc(-c4ccc(Cl)cc4)cs3)CC1)CCC2 (stereo not given) | 99% (active) | 36% | 0% | 101% (active) | inactive | inactive | inactive | inactive
34 | CC(C)CNC(=O)c1cncc(-c2ccc(CN(C)C3CCN(C)CC3)cc2)c1 | 84% (active) | 15% | -1% | 101% (active) | inactive | inactive | inactive | inactive
35 | CC(C)C[C@H](NC(=O)OC(C)(C)C)C(=O)Nc1ccc(Cc2ccc(NC(=O)[C@H](CC(C)C)NC(=O)OC(C)(C)C)cc2)cc1 | 88% (active) | -5% | 0% | 94% (active) | inactive | inactive | inactive | inactive
36 | O=C(Nc1cccc(-c2cccc(-c3nc4ccc(F)cc4[nH]3)c2)c1)c1ccoc1 | 35% | 36% | 5% | 98% (active) | inactive | inactive | inactive | inactive
37 | Cc1cc(C2CCN(CCCCNC(=O)c3ccc(NC(=O)c4ccc(Cl)cc4)cc3)CC2)c(C)cc1OCc1ccncc1 | 92% (active) | 33% | 6% | 100% (active) | inactive | inactive | inactive | inactive
38 | O=C(NCCN1Cc2ccccc2C1=O)c1ccc(Oc2ccc(C(=O)NCCN3Cc4ccccc4C3=O)cc2)cc1 | 95% (active) | 27% | -1% | 99% (active) | inactive | inactive | inactive | inactive
39 | NC1CCN(CCNCc2cccc(-c3ccc(-c4nc5ccc(F)cc5[nH]4)cc3)c2)C1 (stereo not given) | 4% | 8% | 2% | 99% (active) | inactive | inactive | inactive | inactive
40 | CCC(=O)Nc1cc(=O)[nH]c2nc(-c3ccc(Cl)cc3)nn12 | 62% (active) | 3% | -11% | 84% (active) | inactive | inactive | inactive | inactive
